# Source: PubChem BioAssay AID435003 (Sanford-Burnham Center for Chemical Genomics, 2010)
# Out of some 330,000 compounds screened, about 1,700 (0.52%) were called active. Cut-off read from the data, not from the text of the source: active = inhibition above about 50%; inactive = the rest. The sample as a whole holds a higher share of actives than the screen did.
# Assay: lowers stimulated NF-kB reporter luminescence – cell-based, uHTS, TCR NF-kB activation inhibitor project, primary screen (AID 435003)
# Details: Jurkat, PMA/ionomycin-induced NF-kB luciferase reporter, at 4 µM, active compounds read high
row,SMILES,inhibition
1,Cc1c(C=O)c2ccccc2n1CCOc1ccccc1,-14.6% (inactive)
2,Cc1ccc(S(=O)(=O)C2(S(=O)(=O)c3ccc(C)cc3)CCCC2)cc1,59.5% (active)
3,Cc1ccccc1N1CCN(Cc2nc(Cc3ccccc3F)no2)CC1,5.46% (inactive)
4,COc1ccccc1-n1nnnc1SCC(=O)NC(=O)Cc1ccccc1,4.18% (inactive)
5,Cc1cccc(CNS(=O)(=O)c2ccc(-c3cnc(C4CC4)o3)cc2)c1,5.99% (inactive)
6,COc1ccc(Br)cc1/C=N/NC(=O)c1cccc(S(=O)(=O)N2CCOCC2)c1,5.13% (inactive)
7,CN(Cc1ccccc1)C(=O)CCNC(=O)Cn1cnc2ccccc2c1=O,-2.32% (inactive)
8,Cc1cc(N/N=C\c2ccc(Br)cc2)nc(-n2nc(C)cc2C)n1,27.2% (inactive)
9,COc1ccc(C(=O)COC(=O)C(O)c2ccccc2)c(OC)c1 (configuration not stated),0.0915% (inactive)
10,Cc1ccc(C)c(OCC(=O)NNC(=O)C2CCC2)c1,0.404% (inactive)
11,Nc1c(C(=O)Nc2ccc3c(c2)OCCO3)nnn1Cc1ccccc1,-98.1% (inactive)
12,Cc1ccc2nc(SC(C)C(=O)NCc3ccco3)[nH]c2c1 (configuration not stated),7.59% (inactive)
13,CC1(C)CC(N2CCN(C(c3ccccc3)c3ccccc3)CC2)=CC(=[N+]2CCCCC2)C1,83.2% (active)
14,Cc1ccc(-n2ncc3c2CCCC3NC(=O)c2cnccn2)cc1C (configuration not stated),-3.8% (inactive)
15,O=C(NCc1ccccc1)C(=O)NCC1OCCN1S(=O)(=O)c1ccc(Br)cc1 (configuration not stated),13.9% (inactive)
16,COc1ccc(CCNC(=O)/C(C#N)=C2\N=C(NC(=O)c3cccs3)c3ccccc32)cc1,-17.6% (inactive)
17,COc1ccccc1NC1=NC(c2ccc(Cl)cc2)N=C(N)N1 (configuration not stated),60.9% (active)
18,COCc1c(C(=O)N/N=C(\C)c2ccncc2)nnn1-c1nonc1N,-38.2% (inactive)
19,COC(=O)C1=NNC2(c3ccc(C)cc3)C(=O)N(c3cccc(C)c3C)C(=O)C12 (configuration not stated),-13.7% (inactive)
20,Cc1onc(-c2ccc(Cl)cc2)c1-c1ccnn1S(=O)(=O)c1ccc(Cl)cc1,9.53% (inactive)
21,Cc1ccc(S(=O)(=O)Nc2ccc3ncccc3c2)cc1,16.8% (inactive)
22,CC1CCN(c2ccc(C(=O)NCc3ccc4c(c3)OCO4)cc2[N+](=O)[O-])CC1,-1.58% (inactive)
23,Oc1ccc(Br)cc1/C=N/Nc1ccccn1,32.4% (inactive)
24,Cc1cc(C)cc(NC(=O)N2CCC(NC(=O)c3ccc(F)cc3)CC2)c1,-8.05% (inactive)
25,COc1ccc(NC(=O)C(CC(C)C)NS(=O)(=O)c2ccc3c(c2)CCN3C(C)=O)cc1OC (configuration not stated),-14% (inactive)

row,SMILES,inhibition
1,N#Cc1ccc(-c2ccc(Cl)cc2)nc1Oc1ccc(F)cc1,-19.4% (inactive)
2,Nc1c(-c2ccc(F)cc2)cnn1C1CCS(=O)(=O)C1 (configuration not stated),-7.3% (inactive)
3,Cc1cc(C(=O)NC2CCCc3c2cnn3-c2cccc(C)c2C)c(C)o1 (configuration not stated),29.7% (inactive)
4,COC(=O)C1=C(C(=O)OC)[C@@H]2N(C)c3ccccc3[C@@]23C[C@@H](C(=O)OC)N(C(=O)c2ccco2)C3=N1,18.3% (inactive)
5,COc1cc([C@H](Cc2ccccc2)NC(C)=O)oc(=O)c1,8.38% (inactive)
6,O=C(CSc1nnc(Nc2ccccc2F)s1)NC1CCCC1,-19.9% (inactive)
7,COc1cc2c(cc1OC)CN(C(=O)c1ccc(S(=O)(=O)N3CCCCCC3)cc1)CC2,12.2% (inactive)
8,CC(C)c1ccc(S(=O)(=O)N2CCN(C(=O)c3ccc(N4CCCC4)c([N+](=O)[O-])c3)CC2)cc1,7.91% (inactive)
9,Cn1nccc1C(=O)NC1CCCc2c1cnn2-c1ccc(F)cc1F (configuration not stated),71% (active)
10,C[C@@H]1NC(=O)[C@@]2(C)[C@@H](c3ccccc3)[C@H]3COc4ccccc4[C@@H]3N2C1=O,7.9% (inactive)
11,Cc1ccc(C)c(NS(=O)(=O)c2cc(Br)cnc2N)c1,-1.35% (inactive)
12,Cc1ccc(C(=O)N2CCN(C3CCCCC3)CC2)s1,-4.14% (inactive)
13,Cc1cc(=O)[nH]c(Nc2cccc(Br)c2)n1,12.3% (inactive)
14,C=CCn1c(SCc2c(C)noc2C)nc2sc3c(c2c1=O)CCC(C)C3 (configuration not stated),69.9% (active)
15,CCOC(=O)c1cc(-c2ccc(F)cc2)n(CC(=O)NCc2ccccn2)c1C,-17.7% (inactive)
16,CCc1nc(Nc2ccc(NC(C)=O)cc2)c2oc3ccccc3c2n1,-24.7% (inactive)
17,COCCNC(=O)c1ccc(Cn2c(SCC(=O)NCC3CCCO3)nc3ccc(Br)cc3c2=O)cc1 (configuration not stated),23.7% (inactive)
18,C#CCSc1nnc(-c2sc3ccccc3c2Cl)o1,-65.2% (inactive)
19,COc1ccc(/C=N/NC(=O)c2ccncc2)cc1CN1CCCc2ccccc21,16.1% (inactive)
20,Cc1cccc(C)c1NC(=O)CNC(=O)C1CCCC1,-3.97% (inactive)
21,O=[N+]([O-])/C=C1\CCCCCN1,-12.2% (inactive)
22,CC[C@]1(O)CC2CN(CCc3c([nH]c4ccccc34)[C@@](C(=O)OC)(c3cc4c(cc3OC)N(C=O)[C@H]3[C@@](O)(C(=O)OC)[C@H](OC(C)=O)[C@]5(CC)C=CCN6CC[C@]43[C@@H]65)C2)C1 (some centres not stated),71.2% (active)
23,Cc1c(Nc2nc3ccccc3nc2NS(=O)(=O)c2cccs2)c(=O)n(-c2ccccc2)n1C,-0.383% (inactive)
24,CC(C)CC(=O)Nc1nnc(S(=O)(=O)N(C)c2ccc(Cl)cc2)s1,1.22% (inactive)
25,COc1ccccc1NS(=O)(=O)c1ccc(C(=O)N2CCN(c3ccccc3O)CC2)cc1,-3.42% (inactive)

row,SMILES,inhibition
1,COc1ccccc1-n1nnnc1S(=O)(=O)Cc1ccc(Cl)cc1,55.8% (active)
2,CCOc1cc(C(=O)N2CCc3cc(OC)c(OC)cc3C2)ccc1OC(F)F,78.8% (active)
3,CC(=O)Nc1ccc(NC(=O)C2CCCN(S(=O)(=O)c3ccc(Cl)cc3)C2)cc1 (configuration not stated),-4.31% (inactive)
4,COc1cccc(/C=N/NC(=O)c2[nH]nc3c2CCc2ccccc2-3)c1O,60.8% (active)
5,COc1ccccc1NC(=O)C1=C(C)Nc2nc3ccccc3n2C1c1cccs1 (configuration not stated),58.1% (active)
6,O=C(NCc1ccc2c(c1)OCO2)c1cc([N+](=O)[O-])ccc1N1CCOCC1,60.2% (active)
7,O=C(COC(=O)c1ccccc1O)NCc1ccco1,-0.428% (inactive)
8,COC(=O)c1ccc(C2CC(=O)Nc3cc(OC)c(OC)cc32)cc1 (configuration not stated),8.26% (inactive)
9,Cc1ccc(-n2c(C)cc(/C=N/Nc3ccc([N+](=O)[O-])cn3)c2C)c(C)c1,15.1% (inactive)
10,O=c1oc2ccccc2cc1-c1cn(-c2ccccc2)c(=S)[nH]1,85.2% (active)
11,Clc1cccc(Cl)c1OCCOCCNCc1ccccc1,61.5% (active)
12,OC(CNCCc1ccc(Cl)cc1Cl)COc1ccccc1 (configuration not stated),5.89% (inactive)
13,COc1ccc(-c2cc(C(F)(F)F)n3nc(C(=O)N4CCOCC4)c(Cl)c3n2)cc1,-15.4% (inactive)
14,O=C(Nc1ccccc1Cl)/C(Cl)=C(\Cl)S(=O)c1ccccc1 (configuration not stated),100% (active)
15,Cc1ccc(S(=O)(=O)N(C)C2(C)CCS(=O)(=O)C2)cc1 (configuration not stated),7.55% (inactive)
16,NS(=O)(=O)c1ccc(N=Cc2ccc(Br)s2)cc1,3.07% (inactive)
17,COc1ccc(NC(=O)C/C(C)=N/NC(=O)c2cnccn2)cc1Cl,-12.8% (inactive)
18,Cc1cc(=O)oc2cc(OCCC[n+]3ccccc3)ccc12,3.92% (inactive)
19,COc1ccccc1NC(=O)c1cc(Cl)nnc1Cl,-0.0528% (inactive)
20,COc1ccccc1CNC(=O)c1cc(=O)c2ccccc2o1,-3.35% (inactive)
21,Cc1ccc(S(=O)(=O)N2CCN(C(=O)Cc3sc(C)nc3-c3ccc(F)cc3)CC2)c(C)c1,0.534% (inactive)
22,CC(=O)Nc1nonc1-c1nc2ccccc2n1Cc1ccccn1,-4.81% (inactive)
23,COC(=O)Cn1cnc2scc(-c3ccc(C)c(C)c3)c2c1=O,11.8% (inactive)
24,COc1cc(C(=S)NC2CCCCC2)ccc1O,-4.8% (inactive)
25,CC(=O)Nc1ccc(Nc2cc(C)nc(Nc3ccc(NC(C)=O)cc3)n2)cc1,-8.27% (inactive)

row,SMILES,inhibition
1,COc1ccc(S(=O)(=O)N(C)C[C@H]2Oc3ccc(NS(=O)(=O)c4cccs4)cc3CC(=O)N([C@H](C)CO)C[C@H]2C)cc1,16% (inactive)
2,COc1cc(/C=C/C(=O)Nc2ccc(OC)c(S(=O)(=O)N3CCOCC3)c2)ccc1OCC#N,6.61% (inactive)
3,CCc1sc(C(=O)N2CCN(CC(=O)Nc3cccc(F)c3)CC2)cc1C,-11.7% (inactive)
4,CCOc1ccc(N=C2NC(=O)S/C2=C\c2ccc(O)cc2)cc1,11.9% (inactive)
5,Oc1c(Br)cccc1/C=N/Nc1c(F)c(F)c(F)c(F)c1F,2.14% (inactive)
6,COc1ccc(CS(=O)/C(Cl)=C(/Cl)C(=O)Nc2ccc(OC)nc2)cc1 (configuration not stated),99.4% (active)
7,CCOC(=O)c1ccc(NC(=O)Cn2cnc3cc(C)c(C)cc32)cc1,66.1% (active)
8,Cc1ccc2nsnc2c1NC(=O)c1ccccc1[N+](=O)[O-],10.9% (inactive)
9,COc1ccc(NC(=O)/C(Cl)=C(/Cl)S(=O)Cc2ccc(C)cc2)cn1 (configuration not stated),91.6% (active)
10,COCc1cc(C)nc(Nc2cc(C)ccc2C)c1C#N,6.05% (inactive)
11,C=CCn1c(SCC(=O)NCC2CCCO2)nc2sc(C)c(C)c2c1=O (configuration not stated),-2.81% (inactive)
12,O=C(NCc1ccc2c(c1)OCO2)c1cc(F)c(F)cc1Cl,-12% (inactive)
13,CCOc1ccccc1N1CCN(C(=O)COc2ccc3c(C)cc(=O)oc3c2)CC1,26.6% (inactive)
14,Cc1ccc2c(=O)oc(N(C)C)nc2c1,1.31% (inactive)
15,Cc1ccc(OCCNC(=O)CN2C(=O)NC3(CCCC3)C2=O)cc1,7.61% (inactive)
16,O=C(c1ccc(Cl)s1)N(Cc1nnc(-c2ccccc2Cl)o1)C1CC1,-18.3% (inactive)
17,CC(=O)N1CSCC1C(=O)O (configuration not stated),-5.84% (inactive)
18,COc1ccccc1N1CCN(C(=O)c2c(-c3c(Cl)cccc3Cl)noc2C)CC1,-3.34% (inactive)
19,Cc1cc(C(=O)N/N=C/c2ccccn2)c2ccccc2n1,3.68% (inactive)
20,O=C(NCC#CCSc1nnc(-c2cccc3ccccc23)o1)c1cccs1,51.4% (active)
21,COc1ccc(-n2nnc3c(=O)n(CC(=O)OCc4ccccc4)cnc32)cc1,-2.47% (inactive)
22,O=C(NNC(=O)C1CCCC1)c1ccc(F)cc1,-13.7% (inactive)
